# Experiments:
# Assay in all cases: DAPPL (digital affinity profiling via proximity ligation, sequencing); 10 mM Tris-HCl pH 7.5, 50 mM NaCl, 1 mM DTT, 4% glycerol, room temperature, 30 min; GST-TFs on glutathione beads, 16-mer random dsDNA library, 0.1% formaldehyde crosslink after washing; high values mean tight binding
# FEV = target: T1, FEV (Homo sapiens, UniProt Q99581 1-238); conditions: protein: recombinant; tags: N-terminal GST; dsDNA, one strand shown
# T1 sequence: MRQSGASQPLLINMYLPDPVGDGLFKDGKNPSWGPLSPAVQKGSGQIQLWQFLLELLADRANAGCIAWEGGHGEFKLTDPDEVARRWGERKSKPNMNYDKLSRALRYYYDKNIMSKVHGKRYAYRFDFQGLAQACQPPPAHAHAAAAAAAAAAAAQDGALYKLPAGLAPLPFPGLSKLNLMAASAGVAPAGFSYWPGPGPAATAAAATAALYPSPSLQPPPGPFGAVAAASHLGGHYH
# Procedure, shortened: (§1)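 Pools of DNA-barcoded human transcription factors, expressed in yeast as GST fusions on glutathione beads and combined with a tag-only sample, were incubated with 200 nmole of a 16-mer random double-stranded DNA library. Incubation took 30 min at room temperature in Tris/NaCl/DTT/glycerol buffer and was followed by washing, 0.1% formaldehyde crosslinking, proximity ligation (BsaI/T4 ligase, 1 h, 37 °C), PCR amplification and sequencing on an Illumina NextSeq500. Binding signal is the ratio of a hexamer's read frequency for a factor to its frequency for the tag-only sample.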
# ETV5 = ETV5 (Homo sapiens, UniProt P41161 1-510); conditions: protein: recombinant; tags: N-terminal GST; dsDNA, one strand shown
# Procedure, shortened: as §1
# HSF1 = HSF1 (Homo sapiens, UniProt Q00613 1-529); conditions: protein: recombinant; tags: N-terminal GST; chain copies: 3; dsDNA, one strand shown
# Procedure, shortened: as §1
# SPIC = target: T2, SPIC (Homo sapiens, UniProt Q8N5J4 1-248); conditions: protein: recombinant; tags: N-terminal GST; dsDNA, one strand shown
# T2 sequence: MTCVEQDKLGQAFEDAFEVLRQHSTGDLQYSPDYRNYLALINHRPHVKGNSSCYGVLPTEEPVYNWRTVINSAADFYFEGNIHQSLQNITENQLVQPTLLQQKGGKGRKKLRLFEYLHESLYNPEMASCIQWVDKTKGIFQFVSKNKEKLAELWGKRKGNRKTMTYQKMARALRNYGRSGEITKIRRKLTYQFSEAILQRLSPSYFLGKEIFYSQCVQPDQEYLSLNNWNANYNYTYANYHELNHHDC
# Procedure, shortened: as §1
# ELF4 = ELF4 (Homo sapiens, UniProt Q99607 1-663); conditions: protein: recombinant; tags: N-terminal GST; dsDNA, one strand shown
# Procedure, shortened: as §1
# ELK4 = target: T3, ELK4 (Homo sapiens, UniProt P28324-2 1-405); conditions: protein: recombinant; tags: N-terminal GST; dsDNA, one strand shown
# T3 sequence: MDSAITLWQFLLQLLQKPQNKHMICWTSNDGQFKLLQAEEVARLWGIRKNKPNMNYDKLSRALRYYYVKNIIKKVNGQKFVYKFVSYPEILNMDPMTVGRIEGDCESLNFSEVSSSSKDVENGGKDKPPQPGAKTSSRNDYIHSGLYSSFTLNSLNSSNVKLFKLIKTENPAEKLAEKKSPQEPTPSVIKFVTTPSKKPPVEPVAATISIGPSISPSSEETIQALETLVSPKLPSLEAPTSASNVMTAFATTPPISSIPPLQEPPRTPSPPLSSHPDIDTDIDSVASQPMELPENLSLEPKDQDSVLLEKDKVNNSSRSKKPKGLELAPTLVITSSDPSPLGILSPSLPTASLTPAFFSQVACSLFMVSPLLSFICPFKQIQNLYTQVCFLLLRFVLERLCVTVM
# Procedure, shortened: as §1
# ETV2 = target: T4, ETV2 (Homo sapiens, UniProt O00321 1-342); conditions: protein: recombinant; tags: N-terminal GST; dsDNA, one strand shown
# T4 sequence: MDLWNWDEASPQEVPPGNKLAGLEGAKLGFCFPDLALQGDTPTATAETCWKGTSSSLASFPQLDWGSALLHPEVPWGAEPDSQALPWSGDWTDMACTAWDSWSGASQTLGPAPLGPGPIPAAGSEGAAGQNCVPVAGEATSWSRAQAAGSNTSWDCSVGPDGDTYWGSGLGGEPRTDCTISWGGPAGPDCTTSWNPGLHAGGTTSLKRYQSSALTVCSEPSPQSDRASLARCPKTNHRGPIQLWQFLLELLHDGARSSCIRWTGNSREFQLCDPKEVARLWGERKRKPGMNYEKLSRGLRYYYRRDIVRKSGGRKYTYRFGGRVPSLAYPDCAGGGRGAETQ
# Procedure, shortened: as §1
# ELF3 = target: T5, ELF3 (Homo sapiens, UniProt P78545 1-371); conditions: protein: recombinant; tags: N-terminal GST; dsDNA, one strand shown
# T5 sequence: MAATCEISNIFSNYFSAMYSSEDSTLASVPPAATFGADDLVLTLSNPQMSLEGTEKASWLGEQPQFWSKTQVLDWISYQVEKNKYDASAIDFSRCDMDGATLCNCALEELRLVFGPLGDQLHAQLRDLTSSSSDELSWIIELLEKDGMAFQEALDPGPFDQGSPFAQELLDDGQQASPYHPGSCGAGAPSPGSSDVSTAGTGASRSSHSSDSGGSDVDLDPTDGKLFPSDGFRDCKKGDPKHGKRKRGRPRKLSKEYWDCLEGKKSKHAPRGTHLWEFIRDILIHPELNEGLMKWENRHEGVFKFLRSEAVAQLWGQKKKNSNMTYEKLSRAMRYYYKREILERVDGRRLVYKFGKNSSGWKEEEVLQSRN
# Procedure, shortened: as §1
# CRX = CRX (Homo sapiens, UniProt O43186 1-299); conditions: protein: recombinant; tags: N-terminal GST; dsDNA, one strand shown
# Procedure, shortened: as §1
# ETV1 = ETV1 (Homo sapiens, UniProt P50549 1-477); conditions: protein: recombinant; tags: N-terminal GST; dsDNA, one strand shown
# Procedure, shortened: as §1
# ERF = target: T6, ERF (Homo sapiens, UniProt P50548 1-548); conditions: protein: recombinant; tags: N-terminal GST; dsDNA, one strand shown
# T6 sequence: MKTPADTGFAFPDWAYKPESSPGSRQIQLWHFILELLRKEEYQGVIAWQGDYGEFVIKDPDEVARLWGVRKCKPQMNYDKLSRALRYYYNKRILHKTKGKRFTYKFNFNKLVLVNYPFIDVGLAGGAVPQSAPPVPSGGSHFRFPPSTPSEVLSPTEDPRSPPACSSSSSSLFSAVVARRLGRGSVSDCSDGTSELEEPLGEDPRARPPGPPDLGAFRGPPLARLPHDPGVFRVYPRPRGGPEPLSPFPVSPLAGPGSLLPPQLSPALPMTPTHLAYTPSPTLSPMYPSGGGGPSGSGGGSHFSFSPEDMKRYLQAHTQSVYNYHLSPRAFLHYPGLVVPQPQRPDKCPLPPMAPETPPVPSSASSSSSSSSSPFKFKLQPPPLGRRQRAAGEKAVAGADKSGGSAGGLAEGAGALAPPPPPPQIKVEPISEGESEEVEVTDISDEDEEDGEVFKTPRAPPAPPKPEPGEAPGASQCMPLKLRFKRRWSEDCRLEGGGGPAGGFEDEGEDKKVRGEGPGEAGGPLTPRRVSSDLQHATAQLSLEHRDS
# Procedure, shortened: as §1
# ETV3L = target: T7, ETV3L (Homo sapiens, UniProt Q6ZN32 1-361); conditions: protein: recombinant; tags: N-terminal GST; dsDNA, one strand shown
# T7 sequence: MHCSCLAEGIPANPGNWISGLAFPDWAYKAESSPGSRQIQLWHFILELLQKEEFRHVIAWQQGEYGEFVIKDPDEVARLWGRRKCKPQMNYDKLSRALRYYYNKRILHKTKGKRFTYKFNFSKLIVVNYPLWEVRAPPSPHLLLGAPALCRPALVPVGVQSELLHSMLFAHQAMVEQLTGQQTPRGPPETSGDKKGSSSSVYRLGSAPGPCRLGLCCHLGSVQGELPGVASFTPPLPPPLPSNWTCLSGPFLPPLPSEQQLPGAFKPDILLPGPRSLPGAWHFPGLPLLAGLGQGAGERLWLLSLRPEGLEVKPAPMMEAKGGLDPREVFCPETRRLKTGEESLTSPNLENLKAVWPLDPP
# Procedure, shortened: as §1
# ETS2 = target: T8, ETS2 (Homo sapiens, UniProt P15036 1-469); conditions: protein: recombinant; tags: N-terminal GST; dsDNA, one strand shown
# T8 sequence: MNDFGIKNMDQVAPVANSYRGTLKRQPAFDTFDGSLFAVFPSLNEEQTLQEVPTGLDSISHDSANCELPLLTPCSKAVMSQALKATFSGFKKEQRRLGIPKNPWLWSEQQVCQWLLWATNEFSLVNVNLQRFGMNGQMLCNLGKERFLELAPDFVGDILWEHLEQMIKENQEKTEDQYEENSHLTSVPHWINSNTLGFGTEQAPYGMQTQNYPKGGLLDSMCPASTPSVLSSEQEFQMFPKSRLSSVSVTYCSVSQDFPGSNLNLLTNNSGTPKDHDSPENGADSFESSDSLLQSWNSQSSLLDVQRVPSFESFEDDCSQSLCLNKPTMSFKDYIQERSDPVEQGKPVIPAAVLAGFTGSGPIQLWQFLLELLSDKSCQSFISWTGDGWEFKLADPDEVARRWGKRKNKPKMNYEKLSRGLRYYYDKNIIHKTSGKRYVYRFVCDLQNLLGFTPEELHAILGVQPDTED
# Procedure, shortened: as §1
# SPDEF = target: T9, SPDEF (Homo sapiens, UniProt O95238 1-335); conditions: protein: recombinant; tags: N-terminal GST; dsDNA, one strand shown
# T9 sequence: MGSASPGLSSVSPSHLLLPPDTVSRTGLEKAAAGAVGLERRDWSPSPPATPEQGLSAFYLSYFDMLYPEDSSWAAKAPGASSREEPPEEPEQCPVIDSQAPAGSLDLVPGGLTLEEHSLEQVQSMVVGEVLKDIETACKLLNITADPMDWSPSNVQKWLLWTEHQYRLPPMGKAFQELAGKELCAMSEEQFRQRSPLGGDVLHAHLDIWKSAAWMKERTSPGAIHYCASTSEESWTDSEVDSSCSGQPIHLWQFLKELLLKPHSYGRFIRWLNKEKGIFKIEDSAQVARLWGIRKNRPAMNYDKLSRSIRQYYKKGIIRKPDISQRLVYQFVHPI
# Procedure, shortened: as §1
# ETV7 = target: T10, ETV7 (Homo sapiens, UniProt Q9Y603 1-341); conditions: protein: recombinant; tags: N-terminal GST; dsDNA, one strand shown
# T10 sequence: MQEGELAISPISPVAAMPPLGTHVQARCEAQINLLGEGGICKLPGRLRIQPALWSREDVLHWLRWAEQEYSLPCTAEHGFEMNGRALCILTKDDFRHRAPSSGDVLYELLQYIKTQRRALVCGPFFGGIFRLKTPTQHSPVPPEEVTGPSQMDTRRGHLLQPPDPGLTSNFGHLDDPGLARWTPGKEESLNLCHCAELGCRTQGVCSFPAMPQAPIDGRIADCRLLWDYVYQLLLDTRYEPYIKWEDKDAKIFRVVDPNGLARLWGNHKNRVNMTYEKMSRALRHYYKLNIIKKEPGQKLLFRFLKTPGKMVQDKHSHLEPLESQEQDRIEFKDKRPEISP
# Procedure, shortened: as §1
# ELF5 = target: T11, ELF5 (Homo sapiens, UniProt Q9UKW6-2 1-255); conditions: protein: recombinant; tags: N-terminal GST; dsDNA, one strand shown
# T11 sequence: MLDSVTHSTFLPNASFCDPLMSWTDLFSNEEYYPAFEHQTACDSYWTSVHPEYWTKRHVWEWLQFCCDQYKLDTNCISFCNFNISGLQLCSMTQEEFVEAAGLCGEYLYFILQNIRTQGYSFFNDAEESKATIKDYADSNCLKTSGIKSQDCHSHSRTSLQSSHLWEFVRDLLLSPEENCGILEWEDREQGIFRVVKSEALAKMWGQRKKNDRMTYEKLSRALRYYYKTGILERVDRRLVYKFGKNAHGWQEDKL
# Procedure, shortened: as §1
# ETV3 = target: T12, ETV3 (Homo sapiens, UniProt P41162-2 1-143); conditions: protein: recombinant; tags: N-terminal GST; dsDNA, one strand shown
# T12 sequence: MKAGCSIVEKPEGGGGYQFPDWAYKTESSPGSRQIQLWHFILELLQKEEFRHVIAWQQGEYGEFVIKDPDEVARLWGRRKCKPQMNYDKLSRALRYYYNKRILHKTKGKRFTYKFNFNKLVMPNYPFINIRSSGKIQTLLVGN
# Procedure, shortened: as §1
# ETV6 = ETV6 (Homo sapiens, UniProt P41212 1-452); conditions: protein: recombinant; tags: N-terminal GST; dsDNA, one strand shown
# Procedure, shortened: as §1
# ETV1, sequence (P50549 whole entry): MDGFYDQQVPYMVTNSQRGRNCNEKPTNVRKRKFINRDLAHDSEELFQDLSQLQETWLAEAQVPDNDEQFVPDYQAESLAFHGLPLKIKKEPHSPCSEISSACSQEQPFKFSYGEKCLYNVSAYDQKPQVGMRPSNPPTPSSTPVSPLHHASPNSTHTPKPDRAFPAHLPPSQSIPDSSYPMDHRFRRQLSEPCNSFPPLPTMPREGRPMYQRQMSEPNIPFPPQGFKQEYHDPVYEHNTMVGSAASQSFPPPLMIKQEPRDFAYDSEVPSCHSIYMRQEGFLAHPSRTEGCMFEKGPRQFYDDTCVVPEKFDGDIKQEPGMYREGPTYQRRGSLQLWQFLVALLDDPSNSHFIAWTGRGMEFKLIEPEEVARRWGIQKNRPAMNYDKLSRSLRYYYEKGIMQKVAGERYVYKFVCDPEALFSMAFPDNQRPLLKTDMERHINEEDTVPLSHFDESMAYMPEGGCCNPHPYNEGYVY
# ELF4, sequence (Q99607 whole entry): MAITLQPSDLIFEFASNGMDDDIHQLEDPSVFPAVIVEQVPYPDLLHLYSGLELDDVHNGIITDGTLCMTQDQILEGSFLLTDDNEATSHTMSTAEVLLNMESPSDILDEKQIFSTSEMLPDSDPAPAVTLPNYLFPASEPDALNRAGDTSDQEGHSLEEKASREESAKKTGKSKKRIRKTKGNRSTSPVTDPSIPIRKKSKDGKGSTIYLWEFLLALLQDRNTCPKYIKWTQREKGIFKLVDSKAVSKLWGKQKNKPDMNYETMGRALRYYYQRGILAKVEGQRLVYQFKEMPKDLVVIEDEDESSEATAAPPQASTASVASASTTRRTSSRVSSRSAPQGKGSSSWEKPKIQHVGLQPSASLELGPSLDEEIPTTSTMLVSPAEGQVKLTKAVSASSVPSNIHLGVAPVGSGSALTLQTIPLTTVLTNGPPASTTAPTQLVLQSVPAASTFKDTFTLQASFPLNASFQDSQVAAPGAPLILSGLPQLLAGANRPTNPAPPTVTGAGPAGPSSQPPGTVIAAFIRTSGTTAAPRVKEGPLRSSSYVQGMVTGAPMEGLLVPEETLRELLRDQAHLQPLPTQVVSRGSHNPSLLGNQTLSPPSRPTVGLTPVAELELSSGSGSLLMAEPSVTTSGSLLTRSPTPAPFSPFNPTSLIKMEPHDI
# ETV6, sequence (P41212 whole entry): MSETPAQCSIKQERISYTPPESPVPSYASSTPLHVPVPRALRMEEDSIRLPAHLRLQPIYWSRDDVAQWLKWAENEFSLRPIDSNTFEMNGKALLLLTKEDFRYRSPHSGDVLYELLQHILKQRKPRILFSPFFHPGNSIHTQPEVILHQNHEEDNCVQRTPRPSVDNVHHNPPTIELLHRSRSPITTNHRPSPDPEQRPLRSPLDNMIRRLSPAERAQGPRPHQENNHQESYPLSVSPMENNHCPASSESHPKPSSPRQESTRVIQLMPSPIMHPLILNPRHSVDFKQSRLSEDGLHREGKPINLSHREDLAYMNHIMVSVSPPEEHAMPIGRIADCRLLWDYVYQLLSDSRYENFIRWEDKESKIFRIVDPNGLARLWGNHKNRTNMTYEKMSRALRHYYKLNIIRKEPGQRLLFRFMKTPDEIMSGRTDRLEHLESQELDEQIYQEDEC
# ETV5, sequence (P41161 whole entry): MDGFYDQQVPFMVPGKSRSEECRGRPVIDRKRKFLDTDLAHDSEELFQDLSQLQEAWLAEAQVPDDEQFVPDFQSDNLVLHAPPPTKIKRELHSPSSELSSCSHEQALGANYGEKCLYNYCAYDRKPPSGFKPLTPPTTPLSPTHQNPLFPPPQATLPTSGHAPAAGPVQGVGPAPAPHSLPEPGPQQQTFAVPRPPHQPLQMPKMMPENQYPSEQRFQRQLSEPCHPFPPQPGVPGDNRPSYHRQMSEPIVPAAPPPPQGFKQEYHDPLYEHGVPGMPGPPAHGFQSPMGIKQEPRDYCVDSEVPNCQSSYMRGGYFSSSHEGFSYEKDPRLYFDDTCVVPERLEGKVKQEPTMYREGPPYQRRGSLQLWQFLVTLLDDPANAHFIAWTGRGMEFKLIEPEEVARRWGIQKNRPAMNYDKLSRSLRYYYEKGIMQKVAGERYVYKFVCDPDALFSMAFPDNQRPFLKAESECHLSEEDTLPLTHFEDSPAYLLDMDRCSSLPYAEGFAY
# CRX, sequence (O43186 whole entry): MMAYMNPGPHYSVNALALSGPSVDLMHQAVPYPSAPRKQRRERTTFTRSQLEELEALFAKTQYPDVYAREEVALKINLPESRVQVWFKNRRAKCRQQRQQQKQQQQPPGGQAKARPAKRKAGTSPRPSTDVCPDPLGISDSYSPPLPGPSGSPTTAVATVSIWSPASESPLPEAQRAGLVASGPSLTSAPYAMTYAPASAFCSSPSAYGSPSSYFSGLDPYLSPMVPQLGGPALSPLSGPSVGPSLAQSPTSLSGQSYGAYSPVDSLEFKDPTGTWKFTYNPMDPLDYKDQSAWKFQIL
# HSF1, sequence (Q00613 whole entry): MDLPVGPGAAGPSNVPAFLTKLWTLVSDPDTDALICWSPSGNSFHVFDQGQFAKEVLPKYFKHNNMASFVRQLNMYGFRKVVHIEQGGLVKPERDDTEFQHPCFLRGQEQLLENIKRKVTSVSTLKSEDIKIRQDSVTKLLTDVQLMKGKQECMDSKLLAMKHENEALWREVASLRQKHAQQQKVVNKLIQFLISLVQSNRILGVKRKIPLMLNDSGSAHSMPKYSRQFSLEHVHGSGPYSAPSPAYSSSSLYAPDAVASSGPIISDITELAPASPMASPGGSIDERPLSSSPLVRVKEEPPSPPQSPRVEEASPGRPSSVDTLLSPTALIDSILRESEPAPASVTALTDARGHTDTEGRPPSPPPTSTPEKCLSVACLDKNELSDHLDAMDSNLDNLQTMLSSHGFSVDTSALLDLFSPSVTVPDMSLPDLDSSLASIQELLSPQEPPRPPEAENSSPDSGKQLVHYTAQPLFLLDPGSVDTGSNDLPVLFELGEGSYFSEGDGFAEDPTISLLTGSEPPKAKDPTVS
sequence,measurement,setting,value
CCGCTT,binding signal,FEV,"2.01 fold enrichment (6-mer frequency, TF over GST control)"
same,binding signal,ETV5,"2.03 fold enrichment (6-mer frequency, TF over GST control)"
same,binding signal,HSF1,"1.49 fold enrichment (6-mer frequency, TF over GST control)"
same,binding signal,SPIC,"1.83 fold enrichment (6-mer frequency, TF over GST control)"
same,binding signal,ELF4,"1.87 fold enrichment (6-mer frequency, TF over GST control)"
same,binding signal,ELK4,"1.8 fold enrichment (6-mer frequency, TF over GST control)"
same,binding signal,ETV2,"1.6 fold enrichment (6-mer frequency, TF over GST control)"
same,binding signal,ELF3,"2.08 fold enrichment (6-mer frequency, TF over GST control)"
same,binding signal,CRX,"1.82 fold enrichment (6-mer frequency, TF over GST control)"
same,binding signal,ETV1,"2.11 fold enrichment (6-mer frequency, TF over GST control)"
same,binding signal,ERF,"1.77 fold enrichment (6-mer frequency, TF over GST control)"
same,binding signal,ETV3L,"1.89 fold enrichment (6-mer frequency, TF over GST control)"
same,binding signal,ETS2,"1.95 fold enrichment (6-mer frequency, TF over GST control)"
same,binding signal,SPDEF,"1.99 fold enrichment (6-mer frequency, TF over GST control)"
same,binding signal,ETV7,"1.62 fold enrichment (6-mer frequency, TF over GST control)"
same,binding signal,ELF5,"2.05 fold enrichment (6-mer frequency, TF over GST control)"
same,binding signal,ETV3,"1.96 fold enrichment (6-mer frequency, TF over GST control)"
same,binding signal,ETV6,"2.17 fold enrichment (6-mer frequency, TF over GST control)"

# — paper PMC7862700, “An all-to-all approach to the identification of sequence-specific readers for epigenetic DNA modifications on cytosine”
